For 28 molecules, Potency results are on record in PubChem BioAssay (Tox21).

“And” between values parts separate entries of the source, which are not always exact repeats. Equal values may be shown once. Results filed as inconclusive are left out. More than one record can exist for a structure, and the calls need not agree. The source made the active and inactive calls. Unless noted, calls follow the shape of the dose curve; as a rule, active = well fitted curve in the direction sought with a large enough effect in the repeat runs; inconclusive = weak or mixed curves; inactive = no such curve, though single readings can be large; an effect the other way counts as inactive or inconclusive.

A short description of test [1]: qHTS assay to identify small molecule antagonists of the estrogen related receptor (ERR) signaling pathway from Tox21 library - cell viability counter screen (AID 1224834). Also: nearly all actives have a fitted effect of over 30% in size. The gist of the method: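 Compounds in DMSO were pinned onto ERR cells that had been incubated for 6 h, and the plates were held at 37 C for 17.5 h. CellTiter-Fluor reagent was then added and fluorescence was measured after 30 min.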
A general note: qHTS replaces the single test concentration by a dilution series.

Test [2] addresses Luciferin 4-monooxygenase (Photinus pyralis) (UniProt P08659). Put plainly: qHTS assay to identify small molecule inhibitors of firefly luciferase (AID 1224835). Also: nearly all actives have a fitted effect of over 25% in size. The method, boiled down:
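Quantitative HTS format; KM concentrations of both substrates. Purified P. pyralis FLuc activity quantified from luminescence images.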

Test [3] is described as follows: qHTS assay to identify small molecule agonists of the constitutive androstane receptor (CAR) signaling pathway - cell viability counter screen (AID 1224836). Also: nearly all actives have a fitted effect of over 45% in size. The method, boiled down: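 23 h treatment, 37 C, 5% CO2. Cell line: HepG2 stably expressing hCAR with a CYP2B6-2.2kb construct. Co-treatment: PK11195, 0.75 uM final. Read-out: CellTiter-Fluor fluorescence intensity.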

Test [4] is described as follows: qHTS assay to identify small molecule antagonists of the constitutive androstane receptor (CAR) signaling pathway - cell viability counter screen (AID 1224837). Also: nearly all actives have a fitted effect of over 45% in size. The method, boiled down: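 Cells are seeded, rested 4 hr at 37 C/5% CO2, dosed with compound (15-point series) and 50 nM CITCO, incubated a further 23 hr, and then CellTiter-Fluor reagent is added before fluorescence is read. The line is HepG2 with stable hCAR and CYP2B6-2.2kb.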

The target in test [5] is Nuclear receptor subfamily 1 group I member 3 (Homo sapiens) (UniProt Q14994). Nature of the test: qHTS assay to identify small molecule antagonists of the constitutive androstane receptor (CAR) signaling pathway (AID 1224838).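 Also: HepG2 cells stably expressing hCAR with CYP2B6 luciferase reporter stimulated by CITCO; nearly all actives have a fitted effect of over 40% in size.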 The method, boiled down:
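Luminescence from a CYP2B6-2.2kb promoter reporter in hCAR-expressing HepG2 cells reflects CAR signaling. Cells received compounds at 15 concentrations and 50 nM CITCO (final), then incubated 24 h at 37 C/5% CO2.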

For test [6] the target is unchanged. Put plainly: qHTS assay to identify small molecule agonists of the constitutive androstane receptor (CAR) signaling pathway (AID 1224839). Also: nearly all actives have a fitted effect of over 15% in size. The method, boiled down:
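Compounds tested at 15 concentrations on HepG2 cells stably harbouring hCAR and CYP2B6-2.2kb reporter constructs, co-treated with PK11195 (0.75 uM final), 24 h at 37 C; luminescent reporter signal quantified.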

Test [7] is described as follows: qHTS assay to identify small molecule antagonists of the estrogen related receptor signaling pathway with the pleiotropic PPARgamma coactivator (PGC) from Tox21 10K library - cell viability counter screen (AID 1224840; active = well fitted cell-killing curve with a large enough effect in the repeat runs, not every such curve was filed as active; also: nearly all actives have a fitted effect of over 40% in size). The gist of the method:
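Cell viability is measured by CellTiter-Fluor fluorescence in PGC/ERR cells that receive compounds after a 6-hour attachment period and are then incubated 17.5 hours at 37 C.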

Test [8] can be described thus: qHTS assay to identify small molecule antagonists of the estrogen related receptor signaling pathway with the pleiotropic PPARgamma coactivator (PGC) from Tox21 10K library (AID 1224841; call rule not given here; also: actives are mostly falling curves and most rising ones were filed inactive; nearly all actives have a fitted effect of over 50% in size). The gist of the method: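 Cells stably carrying the PGC/ERR reporter, seeded at 2,000 per well, received pin-transferred compounds 6 h post-plating. Exposure lasted 18 h at 37 C. Signal: One-Glo luminescence.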

Test [9] can be described thus: qHTS assay to identify small molecule agonists of the estrogen related receptor signaling pathway with the pleiotropic PPARgamma coactivator (PGC) from Tox21 10K library (AID 1224842). Also: nearly all actives have a fitted effect of over 15% in size. The method, boiled down: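 PGC/ERR reporter cells (NTP line) were seeded 2,000 per well, rested 6 h at 37 C/5% CO2, then pin-dosed with compounds in DMSO for 18 h at 37 C; luciferase read by One-Glo luminescence after 30 min at room temperature.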
Potency is read from the fitted curve at half-maximal effect.

Nuclear receptor subfamily 1 group I member 3 (Homo sapiens), sequence (Q14994 whole entry, looked up): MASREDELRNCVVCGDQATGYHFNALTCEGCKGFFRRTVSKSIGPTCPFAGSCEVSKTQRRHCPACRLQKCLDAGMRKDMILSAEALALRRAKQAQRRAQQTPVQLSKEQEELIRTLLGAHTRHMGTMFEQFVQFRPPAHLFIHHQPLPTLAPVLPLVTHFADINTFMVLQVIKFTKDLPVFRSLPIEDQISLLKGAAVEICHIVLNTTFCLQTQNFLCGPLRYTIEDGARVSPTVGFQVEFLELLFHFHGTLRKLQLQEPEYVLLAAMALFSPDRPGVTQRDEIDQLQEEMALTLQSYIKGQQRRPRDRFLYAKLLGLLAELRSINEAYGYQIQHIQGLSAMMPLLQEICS
Luciferin 4-monooxygenase (Photinus pyralis), sequence (P08659 whole entry, looked up): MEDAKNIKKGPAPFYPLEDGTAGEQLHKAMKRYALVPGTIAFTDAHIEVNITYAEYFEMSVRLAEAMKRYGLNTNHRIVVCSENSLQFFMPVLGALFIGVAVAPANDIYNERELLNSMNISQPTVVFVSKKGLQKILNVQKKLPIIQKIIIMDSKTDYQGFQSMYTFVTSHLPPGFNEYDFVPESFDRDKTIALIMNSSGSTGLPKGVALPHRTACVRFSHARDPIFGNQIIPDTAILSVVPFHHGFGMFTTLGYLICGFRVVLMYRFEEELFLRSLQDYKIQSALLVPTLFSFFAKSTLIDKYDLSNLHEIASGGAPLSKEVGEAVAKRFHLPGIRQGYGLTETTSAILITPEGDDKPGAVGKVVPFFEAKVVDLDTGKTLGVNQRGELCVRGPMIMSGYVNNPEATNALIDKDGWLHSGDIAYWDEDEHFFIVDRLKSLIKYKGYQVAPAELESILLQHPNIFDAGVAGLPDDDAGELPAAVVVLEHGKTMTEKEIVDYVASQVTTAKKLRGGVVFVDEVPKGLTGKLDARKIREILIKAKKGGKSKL

As for `CC(Cl)Cl`, the Potency result in test [1], in [2], in test [3], in [4], in [5] and in [6] was “inactive” throughout. Moreover, the Potency result in test [7], in test [8] and in [9] was “inactive” each time.
In the case of `COC(=O)C(Br)CBr` (stereo not drawn), the Potency entry in [1], in [2], in test [3], in test [4], in test [5] and in test [6] was “inactive” throughout. Besides, the Potency result in test [9] was “inactive”.
For the molecule `CCC(Br)(CC)C(=O)NC(N)=O`, the Potency result in [1], in test [2], in [3], in [4], in test [5] and in test [6] was “inactive” throughout. Besides, the Potency result in test [7] is “inactive”.
With `CC1Sc2c(C(=O)O)c(=O)c3cc(F)c(N4CCNCC4)cc3n21` (stereo not drawn), the Potency result in test [1], in [2], in test [3], in [4], in test [6] and in test [7] was “inactive” throughout. The Potency entry in [8] and in test [9] was “inactive” each time.
Turning to `COc1nn(C(=O)NS(=O)(=O)c2ccccc2OC(F)(F)F)c(=O)n1C`, the Potency entry in test [1], in test [2], in [3], in test [4], in test [5] and in test [6] was “inactive” in each case. Also, the Potency entry in [7], in test [8] and in test [9] was “inactive” in each case.
Consider `O=C(O)C(F)(F)C(F)(F)C(F)(F)C(F)(F)C(F)(F)C(F)(F)C(F)(F)C(F)(F)C(F)(F)C(F)(F)F`, for which the Potency result in test [1], in test [2], in test [3], in test [4], in test [5] and in test [7] was “inactive” each time. Besides, the Potency result in test [8] is “inactive”. Further, in [9], the Potency is 57.9 µM (active).
Regarding `CC/C(=N\OC/C=C/Cl)C1=C(O)CC(C2CCOCC2)CC1=O` (stereo not drawn), the Potency entry in [1], in test [2], in test [3], in test [4], in test [5] and in [6] was “inactive” throughout. For the same molecule, the Potency result in test [7], in [8] and in [9] was “inactive” each time.
For the molecule `CCOP(=O)(OCC)Oc1ccc([N+](=O)[O-])cc1`, the Potency result in test [1], in [2], in test [3], in test [4], in [5] and in test [6] was “inactive” throughout. The Potency result in test [7] and in test [9] was “inactive” throughout. In addition, the Potency in test [8] is 19.6 µM (active) and 5.45 µM (active).
In the case of `O=C1C(Cl)C(CCl)CN1c1cccc(C(F)(F)F)c1` (stereo not drawn), the Potency result in test [1], in test [2], in test [3], in test [4], in test [5] and in [6] was “inactive” each time. Also, the Potency result in test [7] and in [9] was “inactive” throughout.
With `CCCCCCC#N`, the Potency result in test [1], in test [2], in test [3], in test [4] and in test [7] was “inactive” throughout.
As to `CC(=O)CCC(C)=O`, the Potency result in test [1], in [2], in test [3], in test [4], in test [5] and in [6] was “inactive” each time. Also, the Potency entry in [7] was “inactive”.
With `CCOP(=S)(OCC)SCn1nnc2ccccc2c1=O`, the Potency in [1] is 43.3 µM (active); in test [6], 24.3 µM (active). Also, the Potency result in test [2], in test [3], in test [4], in test [5] and in test [9] was “inactive” in each case.
Turning to `O=C(CCl)c1ccc(Cl)cc1Cl`, the Potency entry in test [1] is “inactive and 21.1 µM (active)”; in test [5], 13.3 µM (active). The Potency entry in test [2], in [3], in [4], in test [6], in [7] and in test [9] was “inactive” throughout.
As for `CN(C)c1ccc(N(C)C)cc1`, the Potency entry in test [1], in test [3], in test [4], in test [5] and in test [7] was “inactive” in each case. Also, the Potency in test [2] was 63.5 µM (active); in [6], 61.3 µM (active).
As to `Clc1cc(Cl)c(Cl)c(Cl)c1`, the Potency result in [1], in test [2], in test [4], in [5], in [6] and in [7] was “inactive” throughout.
As to `C=COC(C)=O`, the Potency entry in test [1], in test [2], in test [4], in [5] and in test [6] was “inactive” each time.
Take `CN1[C@@H]2CC[C@H]1CC(OC(=O)c1cc(Cl)cc(Cl)c1)C2` (stereo partly drawn): the Potency result in test [1], in test [2], in [4] and in test [7] was “inactive” each time.
In the case of `CCC(Cl)CCl` (stereo not drawn), the Potency result in test [1], in test [2], in test [4], in [5], in [6] and in test [7] was “inactive” throughout. The Potency result in test [8] and in [9] was “inactive” each time.
In the case of `COc1ccc(-c2ccccc2)cc1NNC(=O)OC(C)C`, the Potency in [1] is 63.7 µM (active); in [6] it was 63.7 µM (active); in [8], 35.8 µM (active). Besides, the Potency result in [2], in test [4], in test [5] and in test [9] was “inactive” throughout.
Turning to `CCC(C)(NC(=O)c1cc(Cl)c(C)c(Cl)c1)C(=O)CCl` (stereo not drawn), the Potency is 24.5 µM (active) in test [1], 61.5 µM (active) in [3], 48.9 µM (active) in test [5] and 3.88 µM (active) in [8]. In addition, the Potency entry in test [2], in test [6] and in test [9] was “inactive” each time.
On to `IC(I)=C(I)I`, for which the Potency in test [1] is 27.3 µM (active); in test [4], 27.3 µM (active); in test [5], 12.2 µM (active); in [7], 24.3 µM (active); in test [8] it was 21.7 µM (active). The Potency result in test [2], in test [6] and in [9] was “inactive” throughout.
With `O=NN1CCCCCC1`, the Potency entry in test [1], in test [2], in [4] and in test [7] was “inactive” in each case.
As to `Cc1ccc2ccccc2c1`, the Potency result in test [1], in [2], in test [3], in [4], in test [7] and in test [8] was “inactive” each time. Further, the Potency result in test [9] was “inactive”.
Regarding `O=Cc1ccc2c(c1)OCO2`, the Potency result in test [1], in [2], in test [3], in [4] and in test [7] was “inactive” each time.
As for `Cl/C=C\C[N+]12CN3CN(CN(C3)C1)C2`, the Potency result in test [1], in test [2], in [4], in [6], in test [7] and in test [8] was “inactive” in each case. The Potency entry in [9] is “inactive”. Also, the Potency in test [5] is 61.1 µM (active).
As to `CCCC(Cn1cncn1)c1ccc(Cl)cc1Cl` (stereo not drawn), the Potency in test [1] is 54.5 µM (active); in test [6] it was 61.1 µM (active); in test [8] it was 30.6 µM (active). The Potency entry in [2], in test [3], in test [5] and in test [9] was “inactive” throughout.
In the case of `O=S1(=O)OC(c2cc(Br)c(O)c(Br)c2)(c2cc(Br)c(O)c(Br)c2)c2ccccc21`, the Potency in [1] is 25 µM (active); in test [2] it was 10.3 µM (active); in test [4] it was 28.1 µM (active); in [5], 25 µM (active); in test [7], 25 µM (active). The Potency result in [6] is “inactive”.
Regarding `C[C@H]1CNCCc2ccc(Cl)cc21`, the Potency entry in test [1], in [2], in [4], in test [5], in test [6] and in test [7] was “inactive” in each case. Besides, the Potency entry in test [8] and in test [9] was “inactive” in each case.
